Most compounds without a hit are left out; they make up all but 3.4% or so of the library.
HSF1 inh = HSF1 inhibition | activity change, negative = inhibition, % at 7.5 µM (by protocol) | actives 0.77% (n = 300,000) | NIH3T3-HGL HSE-luciferase, MG132-induced, luminescence 8 h; stronger effect = lower value;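 active = more than half of replicate wells show activity change below -50%, luminescence cut by over half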;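 note: luciferase reports HSF-1 transcriptional activity via heat shock element; 0% = median of DMSO wells and -100% = zero luminescence signal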
GAA850 FXN act = activators of GAA850 frataxin (FXN) promoter; actives 0.56% (n = 360,000); HEK293 lucGAA850 FXN promoter luciferase reporter, 24 h; percent of 10 µM SAHA response; AID 540364; activation, % at 6 µM;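 active = activation above the average of all compounds screened plus 3 SD, cutoff fixed separately per campaign, cut at about 7.5% in these data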;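 note: 0% = DMSO wells and 100% = 10 µM SAHA wells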
HSP90 refold inh = HSP90 refolding inhibition in rabbit reticulocyte lysate; luciferase refolding luminescence, 3 h; inhibition, % at 5.6 µM; actives 0.91% (n = 290,000);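 active = inhibition above the screen-wide mean plus 3 SD, computed separately per campaign, cut at about 16% in these data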;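 note: 0% = DMSO wells and 100% = 60 µM geldanamycin wells; inhibitors lower the luminescence because luciferase stays unfolded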
AI-2 QS mod = modulators of Vibrio harveyi AI-2 quorum sensing system; Vibrio harveyi JMH597 AI-2 luminescence/OD600 ratio, 9 h; stronger effect = lower value; strain lacks LuxN and CqsS sensors; 0 = neutral-control median; activity change, % at 7.5 µM; actives 0.4% (n = 300,000); AID 2094; in the data active = activity change below about -75%, passing the limit was not always enough;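 note: luminescence divided by OD600 gain over 9 h not by final OD600 alone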
SMARCA2 activ = SMARCA2 function activation, primary screen | MG213 cells, MMTV-luciferase reporter, dexamethasone, overnight | activation, % at 9.1 µM | actives 1% (n = 370,000); in the data active = activation above about 7.8%;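 note: 0% = vehicle wells and 100% = reference activator wells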
PG9 binder = PG9 antibody binding by small molecule | TR-FRET gp120-PG9 antibody binding | inhibition, % at 6.7 µM | actives 0.43% (n = 360,000) | AID 624416; in the data active = inhibition above about 8.5%
GAA30 FXN cntr = activates GAA30 frataxin promoter, counter-screen for GAA850 activators | shares compounds with GAA850 FXN act | HEK293 lucGAA30 FXN promoter luciferase, 24 h; DMSO = 0%, 5 µM ipriflavone = 100% | activation, % at 6 µM | actives 66% (n = 1,900) | AID 588350;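 active = mean activation above the mean of solvent-only control wells plus 3 SD, cut at about 22% in these data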;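 note: counterscreen of GAA850 promoter hits where activity marks nonselective or luminescence artifacts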
GAA850 confirm = confirmation of GAA850 frataxin (FXN) promoter activators | shares compounds with GAA850 FXN act | HEK293 lucGAA850 FXN promoter luciferase reporter, 24 h; 100% = activation by SAHA | activation, % at 6 µM | actives 86% (n = 1,900);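 active = mean activation above a set limit taken from the primary screen, cut at about 8% in these data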;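 note: 0% = DMSO wells and 100% = 10 µM SAHA wells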
Numbers without * were called inactive.

For N#Cc1ccccc1Cn1c(=O)n(Cc2ccc(C(=O)NCc3ccco3)cc2)c(=O)c2sccc21 the results were HSF1 inh 0.4, GAA850 FXN act 11.8*, HSP90 refold inh -2.5, AI-2 QS mod 40.5, SMARCA2 activ -1.0, PG9 binder -0.5, GAA30 FXN cntr 22.5* and GAA850 confirm 7.8*.
O=C(NCc1ccco1)c1ccc(Cn2c(=O)c3ccccc3n(Cc3ccc(Cl)cc3)c2=O)cc1 was read as HSF1 inh 5.2, GAA850 FXN act 13.9*, HSP90 refold inh 7.0, AI-2 QS mod 23.3, SMARCA2 activ -0.3, PG9 binder 0.6, GAA30 FXN cntr 22.1* and GAA850 confirm 14.0*.
COc1cc(/C=C(\C#N)c2nc3ccccc3[nH]2)ccc1OC(=O)c1ccco1 was read as HSF1 inh 3.3, GAA850 FXN act 7.8*, HSP90 refold inh 5.4, AI-2 QS mod 3.9, SMARCA2 activ 2.5, PG9 binder -1.6, GAA30 FXN cntr 119.4* and GAA850 confirm 35.5*.
O=C(C1CCCN1S(=O)(=O)c1cccc2ccccc12)N1CCN(c2ccccc2)CC1 (stereo not drawn) was read as SMARCA2 activ -0.1.
Screening CCn1cc(CN2CCCC(C(=O)Nc3ccc(-c4nc5ccccc5[nH]4)cc3)C2)c(C)n1 (stereo not drawn) returned HSF1 inh -17.0, GAA850 FXN act 4.3, HSP90 refold inh -1.6, AI-2 QS mod 13.9, SMARCA2 activ 1.8 and PG9 binder -1.9.
`CC[C@@]12C(=O)N(c3cccc(Br)c3)C(=O)N1[C@H](c1ccc(OC)cc1)[C@@H]1C(=O)N(C(C)(C)C)C(=O)[C@@H]12` gave HSF1 inh -1.5, GAA850 FXN act 11.0*, AI-2 QS mod 11.5, SMARCA2 activ 1.0, PG9 binder -0.3, GAA30 FXN cntr 39.1* and GAA850 confirm 9.2*.
Screening COc1ccc(CN2C[C@@H](CO)O[C@@H](n3cnc4c(N5CCOCC5)ncnc43)C2)cc1 returned GAA850 FXN act 0.5, SMARCA2 activ -3.7 and PG9 binder 0.6.
For S=c1[nH]nc(-c2cc(-c3ccccc3)n[nH]2)n1/N=C/C(Br)=C/c1ccccc1 the results were HSF1 inh 98.7, GAA850 FXN act 12.2*, HSP90 refold inh 0.0, AI-2 QS mod 21.9, SMARCA2 activ -1.2, PG9 binder 1.4, GAA30 FXN cntr -41.8 and GAA850 confirm 26.2*.
Screening COc1ccc(/C=C/C(=O)Nc2ccc(-n3nncc3-c3ccc(OC)c(OC)c3)cc2)cc1OC returned HSF1 inh -3.0, GAA850 FXN act 8.9*, HSP90 refold inh 1.4, AI-2 QS mod 23.3, SMARCA2 activ 3.0, PG9 binder -0.6, GAA30 FXN cntr 22.5* and GAA850 confirm 17.1*.
Nc1ccc2nc(-c3cc(Cl)c(N)c(Cl)c3)[nH]c2c1 was read as HSF1 inh 0.8, GAA850 FXN act 8.3*, HSP90 refold inh -5.0, AI-2 QS mod 10.2, SMARCA2 activ 2.1, PG9 binder -20.2, GAA30 FXN cntr 160.1* and GAA850 confirm 50.4*.
COc1ccc(CN2C(C(=O)NCC(C)C)CSCCS2(=O)=O)cc1 (stereo not drawn) was read as SMARCA2 activ -2.6.
Screening COC(=O)N1C[C@H](OC(=O)c2ccc(-c3ccccc3)cc2)[C@H]2C[C@@H]1c1ccccc1O2 returned SMARCA2 activ -5.4 and PG9 binder -0.6.
`CCCC(C)Sc1nc2c([nH]1)c(=S)n(C)c(=O)n2C` (stereo not drawn) gave GAA850 FXN act 10.4*, SMARCA2 activ 5.6, PG9 binder -2.2, GAA30 FXN cntr 15.1 and GAA850 confirm 17.6*.
`CCNc1cc2n(c(=O)n1)CCc1cc(OC)c(OC)cc1-2` gave HSF1 inh 1.0, GAA850 FXN act 9.9*, HSP90 refold inh -0.5, AI-2 QS mod 31.3, SMARCA2 activ -0.8, PG9 binder -0.9, GAA30 FXN cntr 6.1 and GAA850 confirm 4.8.
`Nc1sc(-c2ccccc2)cc1C(=O)N1CCN(c2ccccc2)CC1` gave SMARCA2 activ 1.9 and PG9 binder 0.3.
`Cc1cc(Cl)c2oc(C(=O)N(C)C3CCOC3)c(C)c2c1` (stereo not drawn) gave HSF1 inh 26.6, GAA850 FXN act 9.8*, HSP90 refold inh -3.3, AI-2 QS mod 12.0, SMARCA2 activ 2.0, PG9 binder -1.0, GAA30 FXN cntr 98.0* and GAA850 confirm 37.5*.
`O=C(NCc1ccccc1)c1onc(CSc2ccc(F)cc2)c1C(=O)NCc1ccccc1` gave HSF1 inh -0.5, GAA850 FXN act -0.3, AI-2 QS mod 13.9, SMARCA2 activ -0.8 and PG9 binder 0.7.
`COC(=O)[C@]12C[C@H](CC(=O)NCCCN3CCCC3=O)C(=O)N(CCc3ccc(OC)c(OC)c3)C1=C[C@H](C(C)(C)C)O[C@@H]2C` gave SMARCA2 activ -4.0.
Cc1ccccc1NC(=O)N1CCCC(c2nc(-c3ccc(F)cc3)no2)C1 (stereo not drawn) was read as HSF1 inh -9.9, GAA850 FXN act 0.1, HSP90 refold inh -4.2, AI-2 QS mod 6.8, SMARCA2 activ 0.5 and PG9 binder 1.8.
O=C(N/N=C\c1cccnc1)c1ccccc1O was read as HSF1 inh -5.1, GAA850 FXN act 1.8, HSP90 refold inh 0.8, AI-2 QS mod 27.1, SMARCA2 activ 5.0 and PG9 binder -1.8.
For O=C(/C=C\c1ccccc1OC(=O)c1ccccc1F)c1cc2ccccc2o1 the results were HSF1 inh 123.8, GAA850 FXN act 10.1*, HSP90 refold inh -2.0, AI-2 QS mod 19.1, SMARCA2 activ 3.6, PG9 binder -1.8, GAA30 FXN cntr 93.5* and GAA850 confirm 29.1*.
Screening Cc1cc(C)c(C#N)c(SCC(=O)Nc2ccccc2C)n1 returned HSF1 inh 5.0, GAA850 FXN act -0.8, HSP90 refold inh 1.5, AI-2 QS mod 26.9, SMARCA2 activ 1.3 and PG9 binder -1.0.
For Brc1ccc(/C=N/Nc2ccccn2)cc1 the results were HSF1 inh 11.5, GAA850 FXN act 9.5*, HSP90 refold inh 2.3, AI-2 QS mod 24.3, SMARCA2 activ 2.8, PG9 binder -1.8, GAA30 FXN cntr 104.9* and GAA850 confirm 38.6*.
Screening CCN(C(=O)CSc1cc(-c2ccccc2)c2ccc(OC)cc2n1)C1CCS(=O)(=O)C1 (stereo not drawn) returned HSF1 inh 7.2, GAA850 FXN act 1.7, HSP90 refold inh -2.8, AI-2 QS mod 28.8, SMARCA2 activ -3.5 and PG9 binder 1.6.
`CCCCn1c(N)c(N(CCC(C)C)C(=O)COC(=O)c2ccc([N+](=O)[O-])s2)c(=O)[nH]c1=O` gave GAA850 FXN act 0.0, SMARCA2 activ -0.7 and PG9 binder -1.6.
`Cc1ccc(S(=O)(=O)N(C)c2c(C)ccc(S(=O)(=O)N3CCN(C=O)CC3)c2C)cc1` gave HSF1 inh 0.9, GAA850 FXN act 0.4, HSP90 refold inh -1.0, AI-2 QS mod 8.3, SMARCA2 activ -0.8 and PG9 binder -2.3.
Screening Cc1ccccc1-c1nc(-c2cccnc2)no1 returned HSF1 inh 27.2, GAA850 FXN act 2.3, HSP90 refold inh 5.3, AI-2 QS mod 6.9, SMARCA2 activ 1.5 and PG9 binder 1.4.

Assay outcomes (PubChem BioAssay)
